From PubChem BioAssay (NCI)
The panel holds about 83,000 compounds, 20% with a hit somewhere; the sample as a whole holds those more often.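 Treatment: one concentration, 48 hours, 96-well format. Scoring: percent growth, with anything below 10 considered active.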 The source made the active and inactive calls.

What was measured:
Assay in all cases: NCI-60 one-dose screen, 48 h (100 = growth as untreated, 0 = no growth, -100 = all killed)
Settings in all cases: 10 µM unless noted
SK-MEL-2 melanoma = system: SK-MEL-2 melanoma
EKVX NSCLC = system: EKVX NSCLC
SN12C renal = system: SN12C renal
UO-31 renal = system: UO-31 renal
TK-10 renal = system: TK-10 renal
ACHN renal = system: ACHN renal
CAKI-1 renal = system: CAKI-1 renal
A498 renal = system: A498 renal
CCRF-CEM leukemia = system: CCRF-CEM leukemia
MOLT-4 leukemia = system: MOLT-4 leukemia
SR leukemia = system: SR leukemia
RPMI-8226 leukemia = system: RPMI-8226 leukemia
OVCAR-8 ovarian = system: OVCAR-8 ovarian
OVCAR-5 ovarian = system: OVCAR-5 ovarian
OVCAR-4 ovarian = system: OVCAR-4 ovarian
SK-OV-3 ovarian = system: SK-OV-3 ovarian
IGROV1 ovarian = system: IGROV1 ovarian
OVCAR-3 ovarian = system: OVCAR-3 ovarian
HS 578T breast = system: HS 578T breast
NCI/ADR-RES ovarian = system: NCI/ADR-RES ovarian

Measured: growth

O=C(CCl)Nc1ccc2c(c1)C(=O)c1ccccc1C2=O
inactive: SK-MEL-2 melanoma 19.1% | EKVX NSCLC 57% | UO-31 renal 46.6% | A498 renal 44% | OVCAR-5 ovarian 18.6% | OVCAR-4 ovarian 36.8% | SK-OV-3 ovarian 54.5% | HS 578T breast 51.8% | NCI/ADR-RES ovarian 14.2%
active: SN12C renal -21.3% | TK-10 renal -27.9% | ACHN renal -67.8% | CAKI-1 renal 0.23% | CCRF-CEM leukemia -46.2% | MOLT-4 leukemia -29.1% | SR leukemia -10.3% | RPMI-8226 leukemia -59.1% | OVCAR-8 ovarian -27.3% | IGROV1 ovarian -15.6% | OVCAR-3 ovarian -87.1%

COc1cc(/C=C\c2cc(/C=C\c3ccc(O)c(OC)c3)n(C(=O)Nc3ccc(C(F)(F)F)cc3)n2)ccc1O
active: CCRF-CEM leukemia 3.42% | RPMI-8226 leukemia -0.214% | OVCAR-8 ovarian 0.433%
inactive: SK-MEL-2 melanoma 84.5% | EKVX NSCLC 61.3% | SN12C renal 36.9% | UO-31 renal 42.9% | TK-10 renal 77.7% | ACHN renal 65.8% | CAKI-1 renal 55% | A498 renal 108% | MOLT-4 leukemia 11.1% | SR leukemia 13.2% | OVCAR-5 ovarian 115% | OVCAR-4 ovarian 76.7% | SK-OV-3 ovarian 66.1% | IGROV1 ovarian 42.8% | OVCAR-3 ovarian 13.8% | NCI/ADR-RES ovarian 51.7%

C=C1C(=O)O[C@H]2[C@H]1CC/C(COC(=O)NCc1cccc(OC)c1)=C\CC[C@@]1(C)O[C@@H]21
inactive: SK-MEL-2 melanoma 40.9% | EKVX NSCLC 54.8% | SN12C renal 31.6% | CAKI-1 renal 10.4% | A498 renal 81.1% | OVCAR-8 ovarian 46.1% | OVCAR-5 ovarian 66.6% | OVCAR-4 ovarian 49% | SK-OV-3 ovarian 71.6% | IGROV1 ovarian 32.8% | HS 578T breast 75.7% | NCI/ADR-RES ovarian 57.3%
active: UO-31 renal -9.04% | TK-10 renal -11.7% | ACHN renal 2.37% | CCRF-CEM leukemia -15% | MOLT-4 leukemia -7.57% | SR leukemia 8.59% | RPMI-8226 leukemia -23.1% | OVCAR-3 ovarian -7.55%

Cc1nc(N)nc2c1CCC(Nc1ccccc1)S2 (stereo not drawn)
inactive: SK-MEL-2 melanoma 102% | EKVX NSCLC 103% | SN12C renal 101% | UO-31 renal 79.2% | TK-10 renal 105% | ACHN renal 102% | CAKI-1 renal 94% | A498 renal 97% | CCRF-CEM leukemia 90.9% | MOLT-4 leukemia 90.2% | SR leukemia 59.2% | RPMI-8226 leukemia 113% | OVCAR-8 ovarian 103% | OVCAR-5 ovarian 100% | OVCAR-4 ovarian 114% | SK-OV-3 ovarian 109% | IGROV1 ovarian 111% | OVCAR-3 ovarian 108% | NCI/ADR-RES ovarian 104%

CCC1=CC2CN(C1)Cc1c([nH]c3ccccc13)[C@@](C(=O)OC)(c1cc3c(cc1OC)N(C)[C@H]1[C@@](O)(C(=O)OC)[C@H](OC(C)=O)[C@]4(CC)C=CCN5CC[C@]31[C@@H]54)C2 (stereo partly drawn)
active: SK-MEL-2 melanoma 5.95% | A498 renal -14.6% | MOLT-4 leukemia 6.56% | SR leukemia 6.9% | SK-OV-3 ovarian 7.75% | OVCAR-3 ovarian -29.6% | NCI/ADR-RES ovarian -16.1%
inactive: EKVX NSCLC 68.6% | SN12C renal 36.9% | UO-31 renal 51.5% | TK-10 renal 41.2% | ACHN renal 34.1% | CAKI-1 renal 44.3% | CCRF-CEM leukemia 19.1% | RPMI-8226 leukemia 31.4% | OVCAR-8 ovarian 21.3% | OVCAR-5 ovarian 15.6% | OVCAR-4 ovarian 29.6% | IGROV1 ovarian 35.7% | HS 578T breast 29.1%

CCOC(=O)C(Cc1ccccc1)n1c(O)c(/C=N/c2ncc(Cc3ccc(Cl)cc3Cl)s2)sc1=S (stereo not drawn)
active: SK-MEL-2 melanoma -18.4% | SN12C renal 6.54% | UO-31 renal 3.67% | TK-10 renal 2.28% | ACHN renal 3.38% | A498 renal -27.3% | CCRF-CEM leukemia 2.77% | MOLT-4 leukemia -7.05% | RPMI-8226 leukemia -7.55% | OVCAR-8 ovarian 2.66% | SK-OV-3 ovarian 0.0373% | HS 578T breast -3.53% | NCI/ADR-RES ovarian 5.71%
inactive: EKVX NSCLC 10.8% | CAKI-1 renal 12.7% | SR leukemia 27.8% | OVCAR-5 ovarian 38.9% | OVCAR-4 ovarian 25.6% | IGROV1 ovarian 37.6% | OVCAR-3 ovarian 17.9%

CC(C)(C)OC[C@@H]1N=C(c2ccc(Br)cc2)Nc2nc3ccccn3c2C1=O
inactive: SK-MEL-2 melanoma 49.2% | EKVX NSCLC 81.6% | SN12C renal 84.1% | UO-31 renal 52.1% | TK-10 renal 95.1% | ACHN renal 75.3% | CAKI-1 renal 64.2% | A498 renal 66.9% | CCRF-CEM leukemia 67.8% | MOLT-4 leukemia 53.7% | SR leukemia 35.4% | RPMI-8226 leukemia 67.5% | OVCAR-8 ovarian 79.5% | OVCAR-5 ovarian 105% | OVCAR-4 ovarian 82.3% | SK-OV-3 ovarian 64.3% | IGROV1 ovarian 40.7% | OVCAR-3 ovarian 34.2% | HS 578T breast 65.2% | NCI/ADR-RES ovarian 39.7%

O=C(CCCCCCN1CC(=O)N2[C@@H](c3ccc(Cl)c(Cl)c3)c3[nH]c4ccccc4c3C[C@H]2C1=O)NO
active: CCRF-CEM leukemia 7.73% | MOLT-4 leukemia 8.86% | SR leukemia 7.56% | RPMI-8226 leukemia 6.04% | IGROV1 ovarian -10.5%
inactive: SK-MEL-2 melanoma 79.9% | EKVX NSCLC 64.6% | SN12C renal 60.8% | UO-31 renal 57% | TK-10 renal 40.3% | ACHN renal 70.2% | CAKI-1 renal 48.7% | A498 renal 86% | OVCAR-8 ovarian 50.3% | OVCAR-5 ovarian 46.3% | OVCAR-4 ovarian 45.6% | SK-OV-3 ovarian 73.6% | OVCAR-3 ovarian 35.3% | HS 578T breast 64.8% | NCI/ADR-RES ovarian 93.3%
